According to PubChem BioAssay AID493169 (National Center for Advancing Translational Sciences (NCATS), 2011):
Results filed as inconclusive are left out. Unmarked numbers belong to inactive results. Active and inactive are the calls of the source. Calls follow the shape of the dose curve; as a rule, active = well fitted inhibition curve with a large enough effect; inconclusive = small, poorly fitted or top-dose-only effect; inactive = flat fitted curve, though single readings scatter.

Test: CHOP2 Reporter Counterscreen Assay for Inhibitors of Ubiquitin-specific Protease USP2a;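 also: activated enterokinase alone at 50 pM in a cell-free format rather than USP2a or CHOP2; nearly all actives have a fitted effect of over 55% in size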
Details: purified enterokinase, fluorogenic substrate, 485/531 nm; series mostly up to 38.3 µM; activity change, negative = inhibition: at the top concentration
Method in brief: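 Fluorescence (485/531 nm) read 10 min after adding 25nM reporter substrate to 50 pM activated EK preincubated 30 min RT with compound; Tris pH 8.0/CaCl2/CHAPS buffer. Data normalized to buffer-alone inhibition; concentration-response curves fitted.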
% is scaled to controls: 0 for no effect and ±100 for the full control effect; potency is read from the fitted curve at half-maximal effect.

Compound | activity change, negative = inhibition | Potency
O=C(c1ccccc1)N1CCN(C(=O)N2CCCCC2)CC1 | 2.79% | –
CN1CCN(Cc2c(O)ccc3c(=O)c(Oc4ccccc4Cl)c(C(F)(F)F)oc23)CC1 | 5.85% | –
COc1ccc(NC(=O)CSc2nc3sc(C)cc3c(=O)n2C)c(OC)c1 | -4.63% | –
CCn1nc(C(=O)N[C@@H](CCSC)c2nc3ccccc3[nH]2)c2ccccc2c1=O | -2.42% | –
CC(C)(C)[C@H]1COC(=O)[C@@H](Cc2ccc(F)cc2)C/C=C\C[C@@H](CC(=O)N[C@H](CO)Cc2ccccc2)C(=O)N1 | -3.42% | –
COc1ccc(-c2nnn(CC(=O)N3CCOCC3)n2)cc1 | 2.46% | –
CC(C)n1nc(C(=O)Nc2ccccc2N2CCOCC2)c2ccccc2c1=O | 2.45% | –
O=C(C[n+]1ccc(-c2cc(C(=O)Nc3cccc(C(F)(F)F)c3)c3ccccc3n2)cc1)c1cccc([N+](=O)[O-])c1 | -18% | –
COc1ccccc1-c1nnc(SCC(=O)Nc2nc(-c3ccccc3)cs2)n1C | -2.53% | –
C=CC[C@H](CC(=O)N(CCO)Cc1ccccc1)C(=O)N[C@H](C)COC(=O)[C@@H](CC=C)CC(=O)OC(C)(C)C | 0.348% | –
O=C(C[n+]1cccc(C(=O)N/N=C/c2ccc(Br)cc2)c1)c1ccccc1 | -1.9% | –
COC(=O)c1c(N2C(=O)CCC2=O)sc2c1CCCC2 | -0.467% | –
CCCCCCCCCCOC(=O)Cn1c(COc2ccc(C)cc2)[n+](C)c2ccccc21 | – | 5.62 µM (active)
Cc1ccc2oc(=O)c3cnn(CC(=O)NCCCOC(C)C)c3c2c1 | -0.662% | –
CC1CCN(CC(O)COc2cccc(F)c2)CC1 (stereo not given) | -2% | –
COc1ccc(CNS(=O)(=O)c2ccc(S(=O)(=O)N3CCCCC3)cc2)cc1 | 5.66% | –
CCCCn1c(SCC(=O)N2CCC(C)CC2)nc2cc(S(N)(=O)=O)ccc21 | -3.32% | –
CC1=NC(C(F)(F)F)(C(F)(F)F)C2=C(CC(C)(C)CC2=O)N1Cc1ccco1 | 1.95% | –
O=C(CCn1c(=O)c2ccccc2n(Cc2ccccc2)c1=O)NCc1ccc2c(c1)OCO2 | -8.97% | –
CCN1C(=O)C(NC(C)=O)c2cc(OC)ccc21 (stereo not given) | 1.84% | –

Compound | activity change, negative = inhibition | Potency
O=C(COc1ccccc1)N1CCN(C(=O)Cc2ccccc2)CC1 | 1.53% | –
COc1ccc2[nH]c(=O)c(CN(C3CCCCC3)C(c3nnnn3Cc3ccco3)C(C)C)cc2c1 (stereo not given) | – | 10 µM (active)
C#CCOCCOCCOCCNc1nc(N2CCN(C(=O)CCCCCCCCCCNC(=O)Cn3cc(CCCCCN)nn3)CC2)nc(N2CCN(C(=O)CCCCCCCCCCNC(=O)Cn3cc(CCCCCN)nn3)CC2)n1 | – | 10 µM (active)
COc1cc(NC(=O)COC(=O)CSc2ccccc2F)c(C)cc1[N+](=O)[O-] | -22.9% | –
Cc1[nH]c2ccccc2c1C(c1ccccn1)c1c(C)[nH]c2ccccc12 | -6.71% | –
CCOC(=O)C1CCCN(CC(=O)Nc2c(C(=O)OC)[nH]c3ccc(C)cc23)C1 (stereo not given) | -2.91% | –
CCn1c(CN2CCOCC2)nnc1SCC(=O)Nc1ccc(C(C)=O)cc1 | -3.75% | –
Cc1onc(-c2ccccc2)c1C(=O)N1CCN(C)CC1 | 1.29% | –
C#CCOCCOCCOCCNc1nc(N2CCN(C(=O)CCCCCCCCCCNC(=O)Cn3cc(CCCCCN)nn3)CC2)nc(N2CCN(C(=O)CCCCCCCCCCNC(=O)[C@H]([C@@H](C)CC)n3cc(CCCCCN)nn3)CC2)n1 | – | 5.62 µM (active)
CCCn1c(C)cc(C)c(C#N)c1=O | 0.326% | –
COc1ccc(NC(=O)C2CC(=O)OC2c2ccccc2)cc1 (stereo not given) | 0.309% | –
CSc1cccc(NC(=O)c2ccccc2N(C)S(C)(=O)=O)c1 | 3.92% | –
CCCC(c1nnnn1Cc1ccc(OC)cc1)N1CCC(C(N)=O)CC1 (stereo not given) | 1.02% | –
Cc1cc(N2CCC(C(=O)NC3CC3)CC2)nc(-c2ccccc2)n1 | -2.34% | –
O=C(CSc1nc(O)cc(=O)n1-c1ccccc1)NC1CCCCC1 | -0.765% | –
FC(F)(F)c1cnc2c(c1)Nc1ccccc1S2 | 7.72% | –
O=C(COC(=O)/C=C/c1ccc(Cl)cc1)NC1CC1 | 1.41% | –
CCOC(=O)CCCNC(=O)COC(=O)c1cccc(C)c1O | 5.39% | –
CCCOc1ccc(N2C(=O)CC(NCCc3ccc(S(N)(=O)=O)cc3)C2=O)cc1 (stereo not given) | 0.525% | –
CN(c1ccccc1)S(=O)(=O)c1ccc(Cl)c(C(=O)NCCc2c[nH]c3ccccc23)c1 | -0.834% | –
